PubChem BioAssay AID1159580 (chemical genetic matrix, 2015)
Screen size: about 5,500 compounds; about 2,000 (36%) were called active. Inconclusive results (about 18%) are left out. No stated cut-off is given here; in the data, active means normalized growth mostly below about 0.91 (no sharp cut-off); inconclusive means no clear call, values can overlap the other calls; inactive means mostly above about 0.92. This is one part of the list.

Assay: chemical genetic growth profiling, strain panel (AID 1159580);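 further: tested at 20 µM; growth read once vehicle control cultures reached saturation at 30 °C; 1 = growth at the plate median or of vehicle wells; lower values mean less growth of the strain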
Details: S. cerevisiae deletion strains, growth OD
[1] = locus YDL101C, strain DUN1, hits give low values
[2] = locus YHR030C, strain SLT2, hits give low values

Measured: normalized growth

Cc1ccc(-c2csc(-c3ccc(Cl)cc3)n2)c(C)c1
active: [2] 0.611 | locus YLR085C, strain ARP6, hits give low values 0.753 | locus YOL006C, strain TOP1, hits give low values 0.686
inactive: locus YAL013W, strain DEP1, hits give low values 0.979 | locus YBR229C, strain ROT2, hits give low values 0.978 | [1] 0.968 | locus YDR150W, strain NUM1, hits give low values 0.987 | locus YEL061C, strain CIN8, hits give low values 0.914 | locus YGR078C, strain PAC10, hits give low values 0.989 | locus YHR087W, strain rtc3, hits give low values 0.956 | locus YJL187C, strain SWE1, hits give low values 0.994 | locus YJR043C, strain POL32, hits give low values 0.994 | locus YJR075W, strain HOC1, hits give low values 1.01 | locus YLR039C, strain RIC1, hits give low values 0.926 | locus YLR058C, strain SHM2 (second series), hits give low values 0.988 | locus YLR262C, strain YPT6, hits give low values 0.952 | locus YML094W, strain GIM5, hits give low values 0.9 | locus YMR219W, strain ESC1, hits give low values 0.998 | locus YMR263W, strain SAP30, hits give low values 1.01 | locus YNL153C, strain GIM3, hits give low values 1.01 | locus YNL298W, strain CLA4 (second series), hits give low values 0.908 | locus YNL322C, strain KRE1, hits give low values 0.987 | locus YNR030W, strain Alg12, hits give low values 0.949 | locus YPL055C, strain LGE1, hits give low values 0.968 | locus YPL241C, strain CIN2, hits give low values 1.1 | locus YPR135W, strain CTF4, hits give low values 0.772

Cc1ccc(-c2csc(-c3cccnc3)n2)c(C)c1
inactive: locus YAR019C, strain CDC15, hits give low values 0.948 | locus YBL105C, strain PKC1, hits give low values 0.967 | locus YBR135W, strain CKS1, hits give low values 0.954 | locus YBR136W, strain MEC1, hits give low values 0.958 | locus YBR160W, strain CDC28, hits give low values 0.963 | locus YDL017W, strain CDC7, hits give low values 0.967 | locus YDL028C, strain MPS1, hits give low values 0.964 | [1] 0.938 | locus YDL108W, strain KIN28, hits give low values 0.964 | locus YDL132W, strain cdc53, hits give low values 0.946 | locus YDL214C, strain PRR2, hits give low values 0.88 | locus YDR052C, strain DBF4, hits give low values 0.96 | locus YDR054C, strain cdc34, hits give low values 0.943 | locus YDR226W, strain ADK1, hits give low values 0.964 | locus YDR477W, strain SNF1, hits give low values 0.87 | locus YER123W, strain YCK3, hits give low values 0.769 | locus YER133W, strain GLC7, hits give low values 0.85 | locus YFL009W, strain cdc4, hits give low values 0.954 | locus YFL029C, strain CAK1, hits give low values 0.943 | locus YFR003C, strain YPI1, hits give low values 0.959 | locus YFR019W, strain FAB1, hits give low values 0.821 | locus YFR028C, strain CDC14, hits give low values 0.947 | locus YGR040W, strain KSS1, hits give low values 0.832 | locus YGR052W, strain FMP48, hits give low values 0.933 | locus YGR092W, strain DBF2, hits give low values 0.737 | locus YHR079C, strain IRE1, hits give low values 0.839 | locus YHR082C, strain KSP1, hits give low values 0.901 | locus YHR205W, strain SCH9, hits give low values 0.886 | locus YIL147C, strain SLN1, hits give low values 0.957 | locus YJL095W, strain BCK1, hits give low values 0.772 | locus YJL128C, strain PBS2, hits give low values 0.946 | locus YJL157C, strain FAR1, hits give low values 0.898 | locus YJR016C, strain ILV3, hits give low values 0.956 | locus YJR066W, strain TOR1 (second series), hits give low values 0.796 | locus YJR066W, strain TOR1, hits give low values 0.833 | locus YKL048C, strain ELM1, hits give low values 0.939 | locus YKL067W, strain YNK1, hits give low values 0.897 | locus YKL101W, strain HSL1, hits give low values 0.914 | locus YKL193C, strain SDS22, hits give low values 0.945 | locus YKL203C, strain TOR2, hits give low values 0.847 | locus YLR133W, strain CKI1, hits give low values 0.905 | locus YLR403W, strain SFP1, hits give low values 0.809 | locus YML070W, strain DAK1, hits give low values 0.891 | locus YMR001C, strain CDC5, hits give low values 0.957 | locus YMR205C, strain PFK2 (second series), hits give low values 0.879 | locus YMR277W, strain FCP1, hits give low values 0.951 | locus YNL006W, strain LST8, hits give low values 0.96 | locus YNL020C, strain ARK1, hits give low values 0.898 | locus YNL161W, strain CBK1, hits give low values 0.96 | locus YNL183C, strain NPR1, hits give low values 0.826 | locus YNL207W, strain RIO2, hits give low values 0.935 | locus YNL222W, strain SSU72, hits give low values 0.955 | locus YNL307C, strain MCK1 (second series), hits give low values 0.862 | locus YOL078W, strain AVO1, hits give low values 0.953 | locus YOL136C, strain PFK27, hits give low values 0.894 | locus YOR061W, strain CKA2, hits give low values 0.912 | locus YOR119C, strain RIO1, hits give low values 0.881 | locus YOR231W, strain MKK1, hits give low values 0.841 | locus YOR329C, strain SCD5, hits give low values 0.951 | locus YPL031C, strain PHO85, hits give low values 0.832 | locus YPL153C, strain RAD53, hits give low values 0.838 | locus YPL204W, strain HRR25, hits give low values 0.796 | locus YPL209C, strain IPL1, hits give low values 0.955 | locus YPR025C, strain CCL1, hits give low values 0.959 | locus YPR106W, strain ISR1, hits give low values 0.957 | locus YPR111W, strain DBF20, hits give low values 0.966 | strain NNK1, hits give low values 0.947 | strain TSCII, hits give low values 0.948
active: [2] 0.763 | locus YLR113W, strain HOG1, hits give low values 0.854 | locus YPL256C, strain CLN2, hits give low values 0.849
